Source: PubChem BioAssay (National Center for Advancing Translational Sciences (NCATS))
Only some compounds are listed: those with a hit (about 1.1% of all), similar ones and a draw of the others.
NPSR antagonist = antagonists of human neuropeptide S receptor cAMP signaling; Q6W5P4; AID 1461; actives 1% (n = 220,000); CHO-NPSR cells, cAMP TR-FRET, antagonist mode; Potency, µM (top dose mostly 38.3 µM), for inactives: at the highest dose activity change, negative = inhibition, most hits filed as inhibitors; note: potency is the fitted concentration of half-maximal effect; % is set by controls: 0 for no effect and ±100 for the full control effect; nearly all actives have a fitted effect of over 50% in size
Target sequence (Q6W5P4 whole entry, looked up): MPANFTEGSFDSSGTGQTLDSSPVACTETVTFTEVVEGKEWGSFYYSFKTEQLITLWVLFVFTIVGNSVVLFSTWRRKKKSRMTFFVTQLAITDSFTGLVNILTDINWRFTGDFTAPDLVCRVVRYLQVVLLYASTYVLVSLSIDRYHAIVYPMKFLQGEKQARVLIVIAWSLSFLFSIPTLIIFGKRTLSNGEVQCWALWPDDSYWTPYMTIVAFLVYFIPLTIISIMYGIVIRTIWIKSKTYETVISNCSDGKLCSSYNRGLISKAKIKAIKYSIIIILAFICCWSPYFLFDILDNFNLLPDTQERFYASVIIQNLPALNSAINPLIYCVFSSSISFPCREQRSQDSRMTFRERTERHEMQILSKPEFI
MBNL1 CUG block = inhibitors of human MBNL1 binding to CUG repeat RNA. Q9NR56. TR-FRET MBNL1-His/biotin-(CUG)12 binding, 665/545 ratio. Potency, µM (highest dose often 57.5 µM), for inactives: at the top dose activity change, negative = inhibition, actives largely listed as inhibitors. actives 0.036% (n = 280,000); active = well fitted inhibition curve with a large enough effect in the signal ratio, with a control signal flat, not every such curve was filed as active; inconclusive = small, poorly fitted or top-dose-only effect, or effect the other way, or a change in a side signal; inactive = no such curve, though single readings can be large or run the other way; the % refers to the signal ratio; note: potency is the fitted concentration of half-maximal effect; % is set by controls: 0 for no effect and ±100 for the full control effect
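His-tagged MBNL1 binding to biotinylated (CUG)12 RNA was measured by TR-FRET using terbium anti-His antibody (0.055 ng/ul final) and streptavidin-XL665 (5 nM final). Compounds were titrated 92 nM to 58 uM; 60 min at room temperature.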
CBFb-RUNX1 inh = blocks binding between human CBF-beta and RUNX1 | Q01196+Q13951 | AlphaScreen CBFb-His/RUNX1-biotin binding, biochemical | Potency, µM (series often up to 59.8 µM), for the others: top-dose activity, negative = inhibition, most hits filed as inhibitors | 230,000 tested, under 10 active; note: % of control where 0% means no effect
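Interaction loss through any mechanism counts as activity. Pre-formed complex of His-CBF-beta and biotin-RUNX1 (30 nM apiece) is incubated with compound 15 min, then with 50 ng nickel and 50 ng streptavidin beads for 90 min before AlphaScreen detection.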
HttQ103 aggreg = reduces HttQ103-GFP aggregates in PC12 cells; PC12 HttQ103-GFP aggregates, Acumen cytometry, 40 h; actives 1.1% (n = 220,000); AID 1688; Potency, µM (doses to about 46.1 µM), without a hit: at the highest dose activity change, negative = inhibition, hits mostly inhibitors; note: potency is the fitted concentration of half-maximal effect; % is set by controls: 0 for no effect and ±100 for the full control effect; nearly all actives have a fitted effect of over 60% in size
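Compounds (qHTS titration) were added to PC12 cells expressing an ecdysone-driven HTT exon 1 Q103–GFP fusion after induction with 100 nM tebufenozide. Aggregate formation was measured as GFP objects in cell lysates.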
HTT ATP protect = Huntington cell model cytoprotection by ATP luminescence; PC12 HTT-Q103 induced, cytoprotection, ATP luminescence, 40 h; Potency, µM (titrated, usually from 56.4 µM), for inactives: cytoprotection (ATP increase), usual class: activators; actives 0.14% (n = 230,000); AID 1471; note: potency is the fitted concentration of half-maximal effect; % of control where 0% means no effect; nearly all actives have a fitted effect of over 45% in size
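PC12 cells stably carrying ecdysone-inducible Htt exon 1 (Q103)–GFP were induced with 100 nM tebufenozide (final) alongside library compounds in a dose series. Cytoprotection was scored as retained ATP by ATPlite luminescence.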
Lamin A splicing = LMNA splicing modulation | AID 1487 | HeLa LMNA splicing GFP/RFP minigene ratio, 48 h | actives 0.01% (n = 200,000) | Potency, µM (titrated, usually from 46.1 µM), for inactives: top-dose ratio change, negative = inhibition, actives largely listed as inhibitors; active = well fitted inhibition curve with a large enough effect in the signal ratio, with a control signal flat, not every such curve was filed as active; inconclusive = small, poorly fitted or top-dose-only effect, or effect the other way, or a change in a side signal; the % refers to the signal ratio; note: potency is the fitted concentration of half-maximal effect; % is set by controls: 0 for no effect and ±100 for the full control effect
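S3 HeLa cells stably expressing lamin A-EGFP splicing minigene plus DsRed2, 600 cells/well, 48 h compound exposure at 37C. Laser-scanning cytometry; analysed as GFP (500-530 nm)/RFP (575-640 nm) total intensity ratio; 0.5% DMSO vehicle.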
* marks the source's active call; other numbers are inactive results; u = inconclusive; x = not tested or not shown; [ ] = remark or other dose. Unless noted, calls come from the whole dose curve; as a rule, active = well fitted curve in the direction sought with a large enough effect; inconclusive = small, poorly fitted or top-dose-only effect, or another doubt; inactive = no such curve, though single readings can be large; an effect the other way counts as inactive or inconclusive.

SMILES	NPSR antagonist	MBNL1 CUG block	CBFb-RUNX1 inh	HttQ103 aggreg	HTT ATP protect	Lamin A splicing
O=C(Oc1ccccc1)C1O[C@@H]1c1ccccc1 (some centres not stated)	x	x	14%	x	x	x
COc1ccc(C(=O)C2CCCN(Cc3c(C)[nH]c4ccccc34)C2)c(OC)c1 (configuration not stated)	-8%	-3%	0%	35µM*	-15%[10 µM]	x
Cc1cccc(C)c1NC(=O)CCCCCC1NC(=O)NC1C (configuration not stated)	18%	0.71µM*	u	10%	-30%	x
COc1cc2c(cc1NC(=O)c1cccc([N+](=O)[O-])c1)oc1ccccc12	10µM*	u	-13%	-26%	9%[10 µM]	-17%
CSc1sc(C)cc1C=O	11%	2%	-2%	-1%	5%[10 µM]	x
COc1ccc(CN(CCC(c2ccccc2)C2CCOC(C)(C)C2)C(C)=O)cc1 (configuration not stated)	-23%	-19%	2%	13µM*	-14%[10 µM]	u
Cc1ccc(CSc2nc3ccncc3n2CC(=O)Nc2cc(C)cc(C)c2)cc1	3.2µM*	u	-7%[2.36 µM]	-22%	x	u
COc1ccc(N(Cc2nnc3n2CCCCC3)C(=O)Nc2cccc(C)c2)cc1Cl	x	x	x	x	x	18%[46 µM]
CC(C)(C)NC(=S)NNC(=O)c1cccc(Br)c1	-36%	1%	0%	11µM*	-141%	u
CCOc1ccc(C2Nc3ccc4ccccc4c3-c3c2c(=O)oc2ccccc32)cc1 (configuration not stated)	10µM*	1%	11%	-2%	-43%	6%
COC(=O)/C(=C\c1ccc(O)cc1)c1nc2ccccc2[nH]1	0%	4%	-20%	9%	18%	x
O=C1/C(=C/c2ccc(O)c([N+](=O)[O-])c2)SC(=S)N1Cc1ccccc1	-44%	2%	-23%	u	x	x
CCc1ccc(S(=O)(=O)/N=C2\C=CC(=O)c3ccccc32)cc1	-14%	12%	u	u	-15%	x
CCCCCCCCNc1nc(Cl)nc(NCc2ccco2)n1	9%	-4%	4%	-22%	0%[10 µM]	-13%
Nc1nnc(CCOc2ccccc2Cl)s1	-2%[46.1 µM]	-16%	1%	u	-92%[10 µM]	-11%
COc1cc(OC)cc(-c2nnc(Nc3nc4c(F)cccc4s3)o2)c1	19%[46.1 µM]	4%	5%	-6%	4%	u
COc1ccc(-c2cc(-c3ccc(OC)cc3)c(C#N)c(SC)n2)cc1	13µM*	2%	-1%	-4%	-2%[10 µM]	-11%
CCCCOc1ccc(S(=O)(=O)Nc2cccnc2)cc1	-7%[46.1 µM]	-4%	-1%	11µM*	-19%	18%
COc1ccc(C)cc1NC(=O)N1CCN(S(=O)(=O)c2ccc3c(ccn3C)c2)CC1	x	x	x	x	x	7%[46 µM]
Cc1cc(=O)[nH]c(Nc2cccc(C(F)(F)F)c2)n1	5%[7.67 µM]	-10%	4%	11µM*	11%	14%
CC(C)Cn1c(N)c(C(=O)COC(=O)c2ccc(O)cc2)c(=O)n(C)c1=O	-19%	-7%	5%	25%	x	x
COc1ccc(C2=Nn3c(nnc3-c3ccccc3O)SC2)c(OC)c1	x	x	0%	x	x	x
O=C1OC(O)C(C(Cl)Cl)=C1Cl (configuration not stated)	x	x	10%[21.7 µM]	x	-56%	x
COc1cccc(NC(=O)CCc2nc(-c3ccccc3F)no2)c1	2%[46.1 µM]	-5%	9%	u	-11%	-8%
CC1CCN(S(=O)(=O)c2cccc(C(=O)N(Cc3ccccc3)c3ccccn3)c2)CC1	u	3%	10%	11µM*	-17%	x
SMILES	NPSR antagonist	MBNL1 CUG block	CBFb-RUNX1 inh	HttQ103 aggreg	HTT ATP protect	Lamin A splicing
S=c1[nH]nc(C2CCCCC2)n1/N=C/c1ccncc1	11%	-8%	5%	0.22µM*	1%	x
CCCc1cc(C(=O)N2CCN(C(c3ccccc3)c3ccccc3)CC2)no1	u	1%	19%	22µM*	-16%[10 µM]	-17%
COc1ccccc1NC(=O)CSC1=Nc2ccccc2C2=NC(CCC(=O)NCc3cccs3)C(=O)N12 (configuration not stated)	x	x	x	x	x	-6%[46 µM]
CCOc1ccc(-n2c(-c3ccc(OC)cc3)c[n+]3c2CCCCC3)cc1	17%	-5%	1%	7.9µM*	37%[1.9 µM]	u
Cc1ccc(C)c(N2CCN(C(=O)c3ccc(CS(=O)(=O)c4ccccc4C)o3)CC2)c1	-24%[46.1 µM]	-1%	-8%	28µM*	-8%[10 µM]	u
Cc1cc(/C=C2\SC(=Nc3ccc(F)cc3)NC2=O)c(C)n1-c1ccc(S(N)(=O)=O)cc1	10µM*	6%	-15%	u	-75%	u
COc1ccc2cc1Oc1ccc(cc1)CC1c3c(cc(OC)c4c3Oc3cc5c(cc3O4)CCNC5C2)CCN1C (configuration not stated)	u	u	u	4µM*	-96%[10 µM]	x
CN1CC[C@@]2(CCN3CCc4c(oc5ccccc45)[C@@H]3C2)N(C)C1=O	x	x	x	x	-2%[1.9 µM]	x
CN(C)c1ccc(-c2nccc(Nc3ccc(F)cc3)n2)cc1	x	x	x	x	-132%	u
O=C(NCCC1=CCCCC1)NC12CC3CC(CC(C3)C1)C2	-54%	5%	4%	22µM*	-11%[10 µM]	u
CC(=O)c1c(C)nc(C)nc1NC(=O)Cc1ccccc1	10%[46.1 µM]	u	-2%	-2%	-2%[10 µM]	-4%
Cc1sc(NC(=O)c2ccco2)c(C(c2cccnc2)N2CCC(C)CC2)c1C (configuration not stated)	13µM*	3%	-4%	u	-5%	u
CCc1ccccc1N(CC)C(=O)c1c(C)oc2ncnc(N3CCOCC3)c12	x	x	x	x	x	-6%[46 µM]
